Test results: PubChem BioAssay
Activity calls are given as the source filed them.

Tests used:
Albumin (Bos taurus) = Albumin (Bos taurus) (UniProt P02769); assay: compounds binding labelled BSA control protein – biochemical, small-molecule microarray, Alexa647 label, 635/667 nm fluorescence, artefact control for SMM control protein annotation, profiling panel (AID 1118); conditions: BSA-A647 binding, fluorescence 635 nm, higher = more signal;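 further: score merges 667 nm emission intensity and signal-to-noise per printed compound spot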
Chain of Albumin (Bos taurus) (P02769 whole entry, looked up): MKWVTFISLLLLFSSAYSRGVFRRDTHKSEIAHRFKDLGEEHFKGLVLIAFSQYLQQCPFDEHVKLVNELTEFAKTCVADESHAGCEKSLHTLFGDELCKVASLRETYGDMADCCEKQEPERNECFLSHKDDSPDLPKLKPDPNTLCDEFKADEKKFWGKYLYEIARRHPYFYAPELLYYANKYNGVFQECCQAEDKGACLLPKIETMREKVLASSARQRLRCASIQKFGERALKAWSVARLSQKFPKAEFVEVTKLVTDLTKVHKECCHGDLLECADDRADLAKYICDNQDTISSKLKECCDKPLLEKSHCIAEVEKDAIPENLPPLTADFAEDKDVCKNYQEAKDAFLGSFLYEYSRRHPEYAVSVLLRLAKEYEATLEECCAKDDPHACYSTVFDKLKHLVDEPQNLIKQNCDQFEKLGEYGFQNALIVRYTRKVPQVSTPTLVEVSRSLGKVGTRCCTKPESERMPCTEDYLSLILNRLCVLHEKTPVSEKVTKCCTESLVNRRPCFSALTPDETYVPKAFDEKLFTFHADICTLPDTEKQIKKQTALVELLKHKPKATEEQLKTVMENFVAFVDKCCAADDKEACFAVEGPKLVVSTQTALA

[1] = probe aXIP binding to arrayed compounds – biochemical, NeuroSMM set, 635/667 nm fluorescence, primary screen (AID 1119); conditions: small-molecule microarray, higher = more signal, called active from +8 up or from −8 down;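 further: probe is the protein aXip251-270 applied at 1 µg/mL to compound-printed slides; binding of probe to printed compounds measured as 667 nm fluorescence plus signal to noise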
[2] = probe aNOTCH3 binding on compound microarray – biochemical, small-molecule microarray, 635/667 nm fluorescence, primary screen (AID 1120); conditions: higher = more signal;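 further: probe is a biotin-tagged antibody raised against NOTCH3 rather than NOTCH3 protein; score merges spot fluorescence near 667 nm with spot signal to noise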
[3] = probe aNOTCH2 binding on compound microarray – biochemical, small-molecule microarray, 635/667 nm fluorescence, primary screen (AID 1121); conditions: higher = more signal;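 further: score merges feature fluorescence read at 667 nm with its signal to noise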
[4] = biological target: Carbonic anhydrase 2 (Homo sapiens) (UniProt P00918); assay: compounds binding carbonic anhydrase 2 – biochemical, small-molecule microarray, Alexa647-labelled CAII, profiling panel (AID 1122); conditions: CAII-A647 binding fluorescence, higher = more signal
[5] = COS7 lysate on small-molecule microarray, probe aHis, 635 nm (AID 1123); conditions: COS7 cell lysate, fluorescence, higher = more signal;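 further: z-score combines 667nm fluorescence intensity with signal-to-noise per printed compound spot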
[6] = probe aLAP1 signal on lysate-treated microarray – cell lysate, small-molecule microarray, COS7 lysate, primary screen (AID 1124); conditions: probe aLAP1, fluorescence, higher = more signal;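 further: lysate comes from COS7 cells expressing LAP1 and is applied at 0.3 µg/mL; score merges spot fluorescence near 667 nm with signal-to-noise over triplicate slides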
Sam68 (KHDRBS1) = assay: compounds binding KHDRBS1 protein – biochemical, small-molecule microarray, 635 nm fluorescence, primary screen (AID 1125); conditions: higher = more signal;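 further: score merges 667 nm channel intensity with signal to noise over triplicate slides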
[7] = system: Chordin-like protein 2 (CHRDL2); assay: compounds binding chordin-like 2 – biochemical, small-molecule microarray, 635 nm fluorescence, primary screen (AID 1126); conditions: fluorescence 635 nm, higher = more signal;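 further: printed compound slides probed with Chrdl2 protein at 4 µg/mL for 1 h at 4 C; score merges 667 nm emission intensity with signal to noise over three replicate slides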
[8] = biological target: Concanavalin-A (Canavalia ensiformis) (UniProt P02866); assay: compounds binding concanavalin A lectin – biochemical, small-molecule microarray, Alexa647 label, 635 nm, artefact control for SMM control protein annotation, primary screen (AID 1127); conditions: ConA-A647 binding fluorescence, higher = more signal;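 further: z combines 667 nm emission intensity with signal-to-noise across three replicate slides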
Chain of Concanavalin-A (Canavalia ensiformis) (P02866 whole entry, looked up): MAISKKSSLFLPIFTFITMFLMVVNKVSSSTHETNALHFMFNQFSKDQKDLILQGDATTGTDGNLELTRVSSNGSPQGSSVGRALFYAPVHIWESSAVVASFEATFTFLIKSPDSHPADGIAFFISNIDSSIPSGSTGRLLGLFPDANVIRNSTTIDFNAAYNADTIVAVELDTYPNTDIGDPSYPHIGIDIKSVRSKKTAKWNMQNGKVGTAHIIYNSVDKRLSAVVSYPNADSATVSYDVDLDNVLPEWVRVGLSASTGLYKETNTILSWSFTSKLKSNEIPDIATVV

[9] = compounds binding Alexa647 anti-His antibody – biochemical, small-molecule microarray, 635 nm fluorescence, artefact control for SMM control protein annotation, primary screen (AID 1128); conditions: higher = more signal;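 further: score merges feature fluorescence with signal-to-noise for each printed compound spot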
[10] = system: Human papillomavirus type 1a E7 protein (residues 1-88); assay: HPV1a E7 small-molecule binders, primary screen, biochemical, small-molecule microarray, residues 1-88, 635 nm (AID 1129); conditions: small-molecule microarray binding, fluorescence 635 nm; higher = more signal
[11] = biological target: Focal adhesion kinase 1 (Homo sapiens) (UniProt Q05397); assay: PTK2 protein binding on printed compound slides – biochemical, small-molecule microarray, 635/667 nm fluorescence, BSA, DTT, primary screen (AID 1130); conditions: 635 nm fluorescence, higher = more signal;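 further: composite of spot emission at 667 nm and signal to noise over triplicate slides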
Chain of Focal adhesion kinase 1 (Homo sapiens) (Q05397 whole entry, looked up): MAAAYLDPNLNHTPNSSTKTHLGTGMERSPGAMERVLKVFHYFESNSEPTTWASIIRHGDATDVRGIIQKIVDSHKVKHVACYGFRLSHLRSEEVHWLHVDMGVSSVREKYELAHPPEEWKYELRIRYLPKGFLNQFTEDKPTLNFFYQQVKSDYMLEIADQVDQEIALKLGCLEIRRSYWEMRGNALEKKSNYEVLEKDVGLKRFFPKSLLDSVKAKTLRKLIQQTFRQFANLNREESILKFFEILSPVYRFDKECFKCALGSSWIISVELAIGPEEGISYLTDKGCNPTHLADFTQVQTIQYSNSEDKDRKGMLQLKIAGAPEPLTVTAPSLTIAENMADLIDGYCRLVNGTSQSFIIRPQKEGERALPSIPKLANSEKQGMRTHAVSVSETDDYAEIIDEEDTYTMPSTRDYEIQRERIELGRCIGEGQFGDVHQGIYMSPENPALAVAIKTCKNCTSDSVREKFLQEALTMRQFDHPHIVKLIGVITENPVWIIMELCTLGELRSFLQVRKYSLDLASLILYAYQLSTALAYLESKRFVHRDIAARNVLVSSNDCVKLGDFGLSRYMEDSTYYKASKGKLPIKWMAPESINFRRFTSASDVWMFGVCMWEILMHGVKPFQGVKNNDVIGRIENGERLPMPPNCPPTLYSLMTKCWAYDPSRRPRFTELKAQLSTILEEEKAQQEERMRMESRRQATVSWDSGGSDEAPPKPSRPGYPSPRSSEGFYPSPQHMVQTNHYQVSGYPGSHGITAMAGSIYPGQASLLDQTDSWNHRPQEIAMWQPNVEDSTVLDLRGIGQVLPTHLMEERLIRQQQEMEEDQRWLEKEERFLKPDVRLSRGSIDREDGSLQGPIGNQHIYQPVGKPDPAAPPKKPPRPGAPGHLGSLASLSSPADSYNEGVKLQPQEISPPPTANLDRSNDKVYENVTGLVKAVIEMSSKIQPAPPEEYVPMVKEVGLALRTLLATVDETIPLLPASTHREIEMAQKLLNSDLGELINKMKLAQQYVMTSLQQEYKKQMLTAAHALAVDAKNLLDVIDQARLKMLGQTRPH

[12] = system: Fibrinogen (Alexa647-labelled); assay: Alexa647-fibrinogen binding to printed small molecules – biochemical, small-molecule microarray, 635/667 nm fluorescence, artefact control for SMM control-protein annotation, profiling panel (AID 1131); conditions: fibrinogen-A647 binding fluorescence, higher = more signal;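 further: z-score merges 667 nm fluorescence with per-spot signal-to-noise over triplicate slides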
[13] = biological target: Follistatin (Homo sapiens) (UniProt P19883); assay: FST protein binding to printed compounds – biochemical, small-molecule microarray, 635/667 nm fluorescence, primary screen (AID 1132); conditions: 635 nm fluorescence, higher = more signal
Chain of Follistatin (Homo sapiens) (P19883 whole entry, looked up): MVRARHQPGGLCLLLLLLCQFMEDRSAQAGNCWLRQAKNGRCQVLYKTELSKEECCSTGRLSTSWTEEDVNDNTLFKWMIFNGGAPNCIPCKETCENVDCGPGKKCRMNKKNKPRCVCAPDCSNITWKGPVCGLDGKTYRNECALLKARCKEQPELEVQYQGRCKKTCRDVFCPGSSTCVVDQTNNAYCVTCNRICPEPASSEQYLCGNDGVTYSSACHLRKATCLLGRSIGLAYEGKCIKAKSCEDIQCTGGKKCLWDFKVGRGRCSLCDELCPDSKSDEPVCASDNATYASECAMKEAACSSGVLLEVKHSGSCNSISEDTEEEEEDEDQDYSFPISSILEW

[14] = biological target: Fibroblast growth factor 2 (Homo sapiens) (UniProt P09038); assay: basic fibroblast growth factor binding to printed compounds – biochemical, small-molecule microarray, 635/667 nm fluorescence, primary screen (AID 1133); conditions: FGF2, fluorescence 635/667, higher = more signal
Chain of Fibroblast growth factor 2 (Homo sapiens) (P09038 whole entry, looked up): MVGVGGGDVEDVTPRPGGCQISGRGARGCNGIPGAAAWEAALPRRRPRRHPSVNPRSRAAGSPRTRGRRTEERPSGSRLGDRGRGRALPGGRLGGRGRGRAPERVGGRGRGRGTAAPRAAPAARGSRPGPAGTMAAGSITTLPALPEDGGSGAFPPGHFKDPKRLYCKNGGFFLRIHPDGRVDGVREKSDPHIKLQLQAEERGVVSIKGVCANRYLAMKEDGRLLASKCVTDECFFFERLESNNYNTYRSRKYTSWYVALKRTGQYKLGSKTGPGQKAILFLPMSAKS

[15] = JC-1 mitochondrial potential readout, lung cancer cells – cell-based, A549, JC-1 fluorescence, basal, 24 h, 100 nL, profiling panel (AID 1138); conditions: higher = more signal;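 further: A549 lung adenocarcinoma cells under basal conditions with no added stimulus; test concentration not given here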
Lefty1 = Lefty1 protein binding to printed compounds – biochemical, small-molecule microarray, 635/667 nm fluorescence, primary screen (AID 1139); conditions: fluorescence 635/667, higher = more signal
[16] = system: wheat germ agglutinin (Triticum aestivum), Alexa647-labelled; assay: Alexa647-WGA lectin binding to printed small molecules – biochemical, small-molecule microarray, 635/667 nm fluorescence, artefact control for SMM control-protein annotation, profiling panel (AID 1140); conditions: WGA-A647 binding, 635 nm fluorescence, higher = more signal;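 further: score merges 667 nm feature emission with signal to noise over triplicate slides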
[17] = biological target: Luciferin 4-monooxygenase (Photinus pyralis) (UniProt P08659); assay: inhibition of purified Photinus pyralis luciferase – biochemical, luminescence, purified enzyme, 2006 set, primary screen (AID 1141); conditions: purified firefly luciferase, SteadyGlo luminescence, 30 min; higher = more signal, called active from +8 up or from −8 down;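 further: cell-free assay with purified firefly luciferase at 100 ng per well in PBS; test concentration not given here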
Chain of Luciferin 4-monooxygenase (Photinus pyralis) (P08659 whole entry, looked up): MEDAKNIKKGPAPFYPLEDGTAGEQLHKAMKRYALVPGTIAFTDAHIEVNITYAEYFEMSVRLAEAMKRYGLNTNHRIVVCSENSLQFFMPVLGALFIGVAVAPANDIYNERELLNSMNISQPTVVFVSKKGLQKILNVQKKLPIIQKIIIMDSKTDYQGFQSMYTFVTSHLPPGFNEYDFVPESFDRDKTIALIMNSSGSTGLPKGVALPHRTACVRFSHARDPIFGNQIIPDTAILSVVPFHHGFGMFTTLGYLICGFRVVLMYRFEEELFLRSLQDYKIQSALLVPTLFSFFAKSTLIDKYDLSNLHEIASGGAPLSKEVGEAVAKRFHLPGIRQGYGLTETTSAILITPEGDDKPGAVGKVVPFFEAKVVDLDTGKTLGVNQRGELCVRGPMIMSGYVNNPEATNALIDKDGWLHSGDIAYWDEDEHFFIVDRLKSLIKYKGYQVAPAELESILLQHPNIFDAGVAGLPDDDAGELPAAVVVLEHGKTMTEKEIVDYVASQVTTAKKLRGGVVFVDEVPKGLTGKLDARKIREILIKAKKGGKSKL

SMILES	composite z-score (Albumin (Bos taurus))	composite Z-score [1]	composite z-score [2]	composite z-score [3]	composite z-score [4]	composite z-score [5]	composite z-score [6]	composite z-score (Sam68 (KHDRBS1))	composite z-score [7]	composite z-score [8]	composite z-score [9]	composite z-score [10]	composite z-score [11]	composite z-score [12]	composite z-score [13]	composite z-score [14]	z-score [15]	composite z-score (Lefty1)	composite z-score [16]	z-score [17]
CC(C)OC(=O)CC(=O)CC(O)c1cccc([N+](=O)[O-])c1 (stereo not given)	0.799	-0.144 (inactive)	0.241	-0.177	0.633	0.707	-0.107	1.22	0.01	0.828	0.68	1.14	0.4	0.438	0.461	-0.277	-0.428	-0.0245	0.265	1.9 (inactive)
C[C@@H]1ON(c2ccc(I)cc2)[C@H](c2cccc(NC(=O)OCC3c4ccccc4-c4ccccc43)c2)[C@H]1C(=O)N1C(=O)OC[C@H]1Cc1ccccc1	-0.0188	-0.222 (inactive)	0.0276	-0.126	0.456	0.367	0.111	0.668	0.926	1.01	0.296	0.506	-0.0828	0.544	0.566	0.249	1.37	0.593	0.334	-1.24 (inactive)
CC(C)=C1C(=O)C(c2ccccc2)=C2CN3C(=O)N(CCc4ccccc4)C(=O)[C@]3(C)[C@H]21	0.826	0.432 (inactive)	0.0162	0.166	0.373	1.23	-0.414	0.141	-0.686	0.809	-0.0854	0.871	0.701	0.679	0.21	-0.648	1.77	-0.455	0.673	0.0775 (inactive)
COC(=O)[C@@]1(Cc2ccccc2)[C@H]2c3cc(C(=O)N(C)C)n(Cc4ccc(C(F)(F)F)nc4)c3C[C@H]2CN1C(=O)c1ccccc1	0.463	-0.031 (inactive)	0.39	0.329	0.849	3.31	0.427	1.3	-0.43	0.715	0.0389	1.29	0.74	1.01	0.714	-0.428	0.353	-0.655	0.736	2.32 (inactive)
CN(C)CCCC[C@@H]1NC(=O)[C@@H]2C[C@H](C(=O)NCCCCCN)[C@H](c3cccc(OCCO)c3)N2C1=O	0.49	0.932 (inactive)	0.423	-0.14	0.727	0.482	1.27	1.33	0.495	1.21	2.76	1.05	-0.155	0.851	1.08	1.25	2.13	0.908	0.632	-1.6 (inactive)
CCCCCCc1nc(-c2ccc(-c3ccc(Cl)c(Cl)c3)o2)cc2c1[Si](C(C)C)(C(C)C)OC2	0.521	-0.935 (inactive)	-0.261	-0.156	-0.216	0.445	-0.389	-0.248	-0.834	-0.48	-0.265	-0.819	-0.0104	-1.85	-0.577	-0.985	-0.413	-0.468	0.105	-5.02 (inactive)
C=C(COC)C(=O)CC[C@@H](OC(C)=O)c1ccccc1OCCO	-0.145	-0.975 (inactive)	0.183	-0.15	0.675	-0.762	0.583	0.789	-0.0113	-0.0386	0.456	0.318	-0.517	-0.698	1.15	1.09	0.356	0.791	0.523	-2.79 (inactive)
O=C1O[C@@H](c2ccccc2)[C@@H](c2ccccc2)N2[C@@H](c3ccc(OCCO)cc3)[C@]3(C(=O)Nc4ccc(C#CC5(O)CCCCCC5)cc43)[C@@H](C(=O)O)[C@H]12	0.572	-0.014 (inactive)	0.0745	-0.0725	0.685	0.969	0.58	1.34	-0.458	0.994	2.8	1.18	1.24	0.832	0.776	0.155	0.741	0.68	0.601	-2.86 (inactive)
Cc1ccc(F)cc1S(=O)(=O)N[C@H]1CCN(Cc2ccc(OC(C)C)cc2)C1	-0.052	-0.058 (inactive)	-0.0244	-0.19	0.231	1.89	0.659	0.65	0.544	-0.201	0.6	-0.296	-0.198	-0.71	0.855	0.157	1.3	1.1	-0.6	-0.557 (inactive)
CC1CC/C=C\[C@H]2OC34C=CCN(Cc5ccccc5)C(=O)[C@H]3N(CCCCCCO)C(=O)[C@@H]4C2C(=O)O1 (stereo not given in full)	0.434	-0.213 (inactive)	-0.383	-0.133	0.895	0.42	0.718	-0.957	-0.993	-1.45	0.607	-0.415	-0.28	-1.31	-0.909	-0.808	0.856	-0.869	-0.51	-1.51 (inactive)
O=C1[C@@H]2[C@@H](CC(COc3ccccc3)=C([C@H](O)CCc3ccccc3)[C@@H]2CO)C(=O)N1Cc1ccccc1	0.574	0.356 (inactive)	0.15	-0.148	0.42	1.05	0.424	0.582	0.249	0.929	1.71	0.332	1.2	0.724	0.561	0.175	2.07	0.715	0.124	-0.172 (inactive)
